Source: the supplement of paper PMC8728848
The full list was thinned out, with the strongest signals kept by preference.

Legend:
Experiment in all cases: glycan array binding signal (z-score within array); higher = stronger binding
Conditions in all cases: glycan notation: IUPAC condensed, linker removed
[1] = biological target: Man(a1-3)[Man(a1-6)]Man(a1-6)[Man(a1-3)]Man(b1-4)GlcNAc(b1-4)GlcNAc
Summary of the method: (§1)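 The Consortium for Functional Glycomics database supplied 3228 glycan arrays, of which those lacking an available protein sequence were dropped. The binding signal, a within-array Z-score, was averaged across arrays of the same protein sequence and across linkers. Negative scores can be read as non-binding.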

[2] = biological target: Man(a1-3)[Man(a1-6)]Man(b1-4)GlcNAc(b1-4)GlcNAc
Summary of the method: as §1

[3] = biological target: Man(a1-3)[Man(a1-6)]Man(b1-4)GlcNAc(b1-4)[Fuc(a1-6)]GlcNAc
Summary of the method: as §1

[4] = biological target: Neu5Ac(a2-3)Gal
Summary of the method: as §1

[5] = biological target: Neu5Ac(a2-3)Gal(b1-3)GalNAc(b1-4)[Neu5Ac(a2-3)]Gal(b1-4)Glc
Summary of the method: as §1

[6] = biological target: Neu5Ac(a2-3)Gal(b1-3)GlcNAc(b1-6)GalNAc
Summary of the method: as §1

[7] = biological target: Neu5Ac(a2-3)Gal(b1-4)GlcNAc(b1-2)[Neu5Ac(a2-3)Gal(b1-4)GlcNAc(b1-6)]Man(a1-6)[Neu5Ac(a2-3)Gal(b1-4)GlcNAc(b1-2)Man(a1-3)][GlcNAc(b1-4)]Man(b1-4)GlcNAc(b1-4)GlcNAc
Summary of the method: as §1

[8] = biological target: Neu5Ac(a2-3)Gal(b1-4)GlcNAc(b1-3)Gal(b1-4)GlcNAc(b1-3)[Neu5Ac(a2-3)Gal(b1-4)GlcNAc(b1-3)Gal(b1-4)GlcNAc(b1-6)]GalNAc
Summary of the method: as §1

[9] = biological target: Neu5Ac(a2-3)Gal(b1-4)[Fuc(a1-3)]GlcNAc(b1-3)Gal(b1-4)GlcNAc
Summary of the method: as §1

[10] = biological target: Neu5Ac(a2-3)Gal(b1-4)[Fuc(a1-3)]GlcNAc(b1-6)[Gal(b1-3)]GalNAc
Summary of the method: as §1

[11] = biological target: Neu5Ac(a2-3)[Neu5Ac(a2-6)]GalNAc
Summary of the method: as §1

[12] = biological target: Neu5Ac(a2-6)Gal(b1-4)GlcNAc(b1-2)Man(a1-3)[Man(a1-6)]Man(b1-4)GlcNAc(b1-4)GlcNAc
Summary of the method: as §1

[13] = biological target: Neu5Ac(a2-6)Gal(b1-4)GlcNAc(b1-2)Man(a1-6)[Man(a1-3)]Man(b1-4)GlcNAc(b1-4)GlcNAc
Summary of the method: as §1

[14] = biological target: Neu5Ac(a2-6)Gal(b1-4)GlcNAc(b1-3)Gal(b1-4)GlcNAc(b1-2)Man(a1-3)[Neu5Ac(a2-6)Gal(b1-4)GlcNAc(b1-3)Gal(b1-4)GlcNAc(b1-2)Man(a1-6)]GalNAc
Summary of the method: as §1

[15] = biological target: Neu5Ac(a2-6)Gal(b1-4)GlcNAc(b1-3)Gal(b1-4)GlcNAc(b1-3)Gal(b1-4)GlcNAc(b1-2)Man(a1-3)[Neu5Ac(a2-6)Gal(b1-4)GlcNAc(b1-3)Gal(b1-4)GlcNAc(b1-3)Gal(b1-4)GlcNAc(b1-2)Man(a1-6)]GalNAc
Summary of the method: as §1

[16] = biological target: Neu5Ac(a2-6)GalNAc(b1-4)GlcNAc
Summary of the method: as §1

[17] = biological target: Neu5Ac(a2-8)Neu5Ac(a2-8)Neu5Ac(a2-3)[Gal(b1-3)GalNAc(b1-4)]Gal(b1-4)Glc
Summary of the method: as §1

[18] = biological target: Neu5Ac(b2-6)GalNAc
Summary of the method: as §1

B1: HHA (Hippeastrum hybrid) (protein)
chain: MQQDCNLVLYDVDKPIWASNTGGLARDCHLNMQSDGNLVVYAPRNQVIWASNTQGENGNYVCILQKDRNVVIYGTARWATGTNIHGAGIVGVPGSAPQNTTAEMIKLVRKYLITK
Q: How did the “glycan array binding signal (z-score)” value [1] turn out when B1 was run?
A: The value was 5.15.

Q: What about the “glycan array binding signal (z-score)” value [2] of the same binder?
A: Its value is 8.3.

Q: What about the “glycan array binding signal (z-score)” value [3] of the same binder?
A: The value was 6.07.

Q: What about the “glycan array binding signal (z-score)” value [4] of the same binder?
A: The value was -0.214.

Q: What about the “glycan array binding signal (z-score)” value [5] of the same binder?
A: The value was -0.218.

Q: And the “glycan array binding signal (z-score)” value [6]?
A: The value was -0.216.

Q: And the “glycan array binding signal (z-score)” value [7]?
A: The value was -0.221.

Q: And the “glycan array binding signal (z-score)” value [8]?
A: Its value is -0.187.

Q: And the “glycan array binding signal (z-score)” value [9]?
A: Its value is -0.211.

Q: And the “glycan array binding signal (z-score)” value [10]?
A: Its value is -0.179.

Q: What about the “glycan array binding signal (z-score)” value [11] of the same binder?
A: The value was -0.215.

Q: What about the “glycan array binding signal (z-score)” value [12] of the same binder?
A: The value was 0.002.

Q: What about the “glycan array binding signal (z-score)” value [13] of the same binder?
A: Its value is 3.55.

Q: And the “glycan array binding signal (z-score)” value [14]?
A: Its value is -0.165.

Q: And the “glycan array binding signal (z-score)” value [15]?
A: The value was -0.107.

Q: And the “glycan array binding signal (z-score)” value [16]?
A: Its value is -0.222.

Q: And the “glycan array binding signal (z-score)” value [17]?
A: The value was -0.177.

Q: And the “glycan array binding signal (z-score)” value [18]?
A: Its value is -0.213.
